JMJD2A Tudor inh = inhibitors of human JMJD2A Tudor domain; O75164; AlphaScreen JMJD2A-Tudor / H3K4me3 peptide binding; Potency, µM (top dose mostly 114 µM), for inactives: top-dose activity change, negative = inhibition, most hits filed as inhibitors; hit rate 4.4% among 390,000; note: % is set by controls: 0 for no effect and ±100 for the full control effect; nearly all actives have a fitted effect of over 50% in size
ALOX12 inh = ALOX12 (human) lipoxygenase inhibition; purified 12hLO, xylenol orange hydroperoxide absorbance; Potency, µM (doses to about 108 µM), without a hit: at the highest dose activity change, negative = inhibition, hits mostly inhibitors; hit rate 1.1% among 580,000; AID 1671190; note: % is set by controls: 0 for no effect and ±100 for the full control effect
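Purified human 12hLO at 150 nM in 25 mM Hepes, 0.01% Triton X-100, pH 7.0, preincubated 15 min at room temperature with compound. Reaction started with 40 uM arachidonic acid, 30 min at room temperature. Hydroperoxide measured by Fe-xylenol orange, 573/405 nm absorbance ratio.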
BAZ2B inh = blocks human BAZ2B. Q9UIF8. AlphaScreen BAZ2B-H3K14Ac peptide displacement. Potency, µM (top dose mostly 114 µM), inactives show at the highest dose activity change, negative = inhibition, hits mostly inhibitors. hit rate 4.4% among 360,000; note: % is set by controls: 0 for no effect and ±100 for the full control effect; nearly all actives have a fitted effect of over 60% in size
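AlphaScreen luminescence quantifies BAZ2B engagement of H3K14Ac peptide; the protein and biotinylated peptide are both at 50 nM final, buffer PBS pH 7.4 with 0.01% Tween-20, all steps at room temperature.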
Sfp PPTase inh = Sfp phosphopantetheinyl transferase inhibition. Q9F4F7. Biochemical Sfp PPTase activity, qHTS. Potency, µM, without a hit: largest response in the series, negative = inhibition, usual class: inhibitors. hit rate 3.5% among 310,000. AID 1490;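 note: the enzyme is Sfp with the accession as filed and its product quenches rhodamine fluorescence; 0% = enzyme reaction without inhibitor and -100% = no enzyme wells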
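After 15 min at room temperature with compound, 15 nM Sfp received 5 uM rhodamine-CoA plus 12.5 uM BHQ-2-ybbR (50 mM Hepes pH 7.6, 10 mM MgCl2). Rate came from the fluorescence difference over 30 min, ex 525/em 598 nm.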
G9a inh = inhibitors of human histone lysine methyltransferase G9a. Potency, µM (highest dose often 102 µM), for inactives: at the top dose activity, negative = inhibition, hits mostly inhibitors. G9a H3K9 monomethylation, AlphaScreen, 2 h. Q96KQ7. hit rate 8.8% among 350,000. AID 504332; note: % is set by controls: 0 for no effect and ±100 for the full control effect; nearly all actives have a fitted effect of over 75% in size
Target sequence (Q96KQ7 913-1193 limits assumed): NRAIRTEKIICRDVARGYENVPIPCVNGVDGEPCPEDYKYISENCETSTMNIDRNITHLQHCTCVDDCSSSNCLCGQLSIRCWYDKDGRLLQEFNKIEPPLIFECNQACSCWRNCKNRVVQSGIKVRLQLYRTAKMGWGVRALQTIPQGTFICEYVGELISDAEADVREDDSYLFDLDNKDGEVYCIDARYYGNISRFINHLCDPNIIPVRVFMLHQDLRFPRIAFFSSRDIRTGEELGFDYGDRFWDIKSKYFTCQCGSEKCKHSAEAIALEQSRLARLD
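Enzyme 20 nM + cpd, 15 min RT; add b-H3K9 pep 500 nM / SAM 20 uM; 2 h RT; anti-H3K9me1 Ab 0.5 ug/mL + SA donor / anti-rabbit acceptor beads 20 ug/mL each, 10 min; AlphaScreen read.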
HP1b chromo inh = HP1-beta chromodomain-methylated histone interaction inhibition; AID 540317; AlphaScreen HP1-beta / biotin-H3K9me3 peptide binding; Potency, µM (top dose mostly 114 µM), for inactives: at the top dose activity change, negative = inhibition, hits mostly inhibitors; P83916; hit rate 0.56% among 390,000; note: nearly all actives have a fitted effect of over 70% in size
Target sequence (P83916 whole entry, looked up): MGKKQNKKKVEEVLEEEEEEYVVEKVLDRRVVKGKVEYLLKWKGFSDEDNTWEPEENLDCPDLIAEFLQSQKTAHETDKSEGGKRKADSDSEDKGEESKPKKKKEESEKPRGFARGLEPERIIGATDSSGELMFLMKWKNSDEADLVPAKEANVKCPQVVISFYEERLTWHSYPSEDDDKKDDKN
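HP1-beta protein (50 nM final) preincubated 30 min at room temperature with biotinylated H3(1-18)K9me3 peptide (50 nM) in PBS pH 7.4, 0.01% Tween-20, then compound added for 30 min. AlphaScreen streptavidin donor/nickel chelate acceptor beads (10 ug/mL final), 30 min dark, luminescence read.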
* hit, by the source's call; ? = inconclusive; · = no result shown; ! = a repeat was not active; [ ] = dose if it differs, or a comment. This is a sample that favours compounds with a hit; in the whole collection about 8.7% have one here. Calls come from the whole dose curve; as a rule, active = well fitted curve in the direction sought with a large enough effect; inconclusive = small, poorly fitted or top-dose-only effect, or another doubt; inactive = no such curve, though single readings can be large; an effect the other way counts as inactive or inconclusive. Potency is the fitted concentration of half-maximal effect.

SMILES	JMJD2A Tudor inh	ALOX12 inh	BAZ2B inh	Sfp PPTase inh	G9a inh	HP1b chromo inh
Cc1ccc2nc(C)c(C(=O)NCCCOCC(C)C)cc2c1	·	-8.2%	·	·	·	·
CN1CCN(C(=O)CSCc2ccccc2Cl)[C@H]2CS(=O)(=O)C[C@H]21	·	30.9%	·	·	·	·
O=C(c1ccco1)N1CCN(C(c2ccc(Cl)cc2)c2nnnn2CC2CCCO2)CC1 (stereo unspecified)	79.4µM*	?	?	56.2µM*	-47.2%[12.7 µM]	0.1%
CCN(CC)C(=O)c1csc(Nc2cccc3ccccc23)n1	-30.3%	?	?	-10.3%	39.8µM*	6.2%
COc1ccc(C2C(C(=O)c3ccco3)=C(O)C(=O)N2CCN2CCOCC2)c(OC)c1 (stereo unspecified)	?	?	-32.2%	-1.2%	35.5µM*	31.2%
CCOc1ccccc1OCC(=O)NCc1ccco1	?	?	?	-17.1%	?	14.0%
COc1ccc(/C=N/n2c(=S)n(C)c3ccccc32)cc1OC	?	-7.3%	?	1.3%	?	-2.8%
C=CCc1cccc2cc(C(=O)Nc3ccccc3C(=O)O)c(=O)oc12	-35.0%	?	50.1µM*	-4.5%	12.6µM*	3.7%
CC(C)CNC(=O)C1Nc2ccccc2C2C=CCC12 (stereo unspecified)	?	-23.4%	·	·	·	-12.7%
COc1cccc(Cn2c(=O)c(-c3noc(C)n3)c3n(c2=O)CCCCC3)c1	·	6.5%	·	·	·	·
O=C(Nc1nc2ccc(Oc3ccccc3)cc2s1)c1cc([N+](=O)[O-])ccc1N1CCOCC1	-32.1%	-0.3%	?	-24.4%	15.8µM*	-1.0%
COc1ccc(N2CCN(C(=O)NC34CC5CC(CC(C5)C3)C4)CC2)cc1	?	-21.0%	?	2.5%	?	-19.4%
CC1CCCN(C(=O)COC(=O)CNS(=O)(=O)c2ccc3ccccc3c2)C1 (stereo unspecified)	-13.1%	-28.7%	-13.0%	·	7.08µM*	5.9%
COc1ccc(-c2cc(OC)c3ccccc3n2)cc1	41.1%	44.7µM*	48.1%	-14.4%	43.6%[59 µM]	56.3%
O=C(CSc1nnnn1C1CCCC1)NCc1ccc(CN2CCOCC2)cc1	·	2.8%	·	·	·	·
Nc1nonc1C(=O)N/N=C/c1cc(Br)ccc1O	17.8µM*	?	7.94µM*	-6.6%	?	36.9%
COc1ccc(C2Nc3ccccc3C(=O)N2Cc2ccco2)cc1COc1ccc(NC(C)=O)cc1 (stereo unspecified)	89.1µM*!	0.0%[57.4 µM]	-5.9%	?	?	7.8%
CCc1cc(C(=O)Nc2nc(-c3ccccn3)cs2)sc1C	?	134.0%	70.8µM*	·	-7.5%[12.7 µM]	27.6%
CN1N=C(C(=O)N2CCc3c([nH]c4ccccc34)C2c2ccccc2Cl)CCC1=O (stereo unspecified)	31.6µM*	7.2%	-14.8%	7.1%	?	-22.6%
Cc1ccc(C(=O)N/C(=C\c2cccs2)C(=O)NCCCn2ccnc2)cc1C	?	9.3%	50.1µM*	3.8%	11.8%	13.3%
CCOC(=O)C1CCCN(Cc2ccc(OC)cc2OC)C1 (stereo unspecified)	1.26µM*	?	-32.1%	-10.3%	-21.4%[59 µM]	?
C/C(=N\NC(=O)C1CC1c1ccccc1)c1ccc(C2CCCCC2)cc1 (stereo unspecified)	·	-15.9%	·	·	·	·
Cc1cccc(N=Nc2c(C)nn(-c3ccccc3)c2N)c1C	25.1µM*	-19.5%	17.8µM*	-6.6%	10µM*	?
CN(C(=O)Cn1c(Cl)nc2c1c(=O)n(C)c(=O)n2C)C1CCS(=O)(=O)C1 (stereo unspecified)	-20.0%	?	-4.9%	·	56.2µM*	0.2%
Cc1sc(N/N=C/C=C/c2ccccc2)nc1-c1ccccc1	-29.3%	-19.2%	-5.2%	-9.1%	53.1%[12.7 µM]	2.4%
SMILES	JMJD2A Tudor inh	ALOX12 inh	BAZ2B inh	Sfp PPTase inh	G9a inh	HP1b chromo inh
COCCNC(=O)CCC1CCN(C(=O)c2ccccc2Cl)CC1	·	7.6%	·	·	·	·
COc1cc2c(cc1OC)CN(C(=O)CN(Cc1ccccc1)S(=O)(=O)c1ccccc1)CC2	·	-57.3%	·	·	·	·
O=C(CSc1ncn[nH]1)N1N=C2/C(=C/c3ccccc3)CCCC2C1c1ccccc1 (stereo unspecified)	?	-20.8%	-24.8%	2.4%	11.2µM*	8.8%
Cc1ccc(CN2CCSc3ccc(C(=O)NCc4ccccn4)cc32)cc1	?	-4.7%	?	50.1µM*	39.8µM*	-5.9%
CNC(=O)NC(=O)C(C)Sc1ccc2ccccc2n1 (stereo unspecified)	·	20.0%	·	·	·	·
CC(Sc1nc(Cl)nc2nc[nH]c12)C(=O)N1CCN(c2ccccc2)CC1 (stereo unspecified)	·	27.3%	·	·	·	·
CCn1c2ccc(C)cc2c2nnc(SCCN3CCOCC3)nc21	-10.9%	-15.7%	-9.4%	-4.9%	44.7µM*	20.7%
COc1ccc2[nH]c(=O)c(CN(Cc3nnnn3Cc3ccco3)C3CCCCC3)cc2c1	?	0.0%	50.1µM*	8.91µM*	39.8µM*	-26.2%
CSc1ccccc1-c1n[nH]c(=S)o1	?	-17.0%	-10.1%	-21.2%	6.31µM*	-3.0%
COC(=O)c1ccc(C)c(NC(=O)c2cc(-c3cc(C)sc3C)nc3onc(C)c23)c1	·	-0.5%	·	·	·	·
Cc1[nH]c2ccccc2c1/C=N/NC(=O)c1cccc([N+](=O)[O-])c1	-0.8%[11.4 µM]	-0.8%	-24.7%	-1.5%	-44.7%	-10.5%
COc1ccc(N2CCC(CNC(=S)Nc3cc(C)cc(C)c3)C2)cc1 (stereo unspecified)	20µM*	?	3.16µM*	2.0%	?	15.8µM*
COc1ccc(N2CCN(C(=O)CCS(=O)(=O)c3ccc(OC)cc3)CC2)cc1	-13.1%	-13.4%	3.3%	7.2%	?	27.9%
COCCC(=O)N1CCC2(CC1)NCCc1c2[nH]c2ccc(OC)cc12	·	60.3%	·	·	·	·
Cc1ccccc1[C@H]1C[C@@H](O)[C@@H](O)[C@@H]1NC(=O)c1nc2ccccc2s1	·	44.7µM*	·	·	·	·
CC1(C)CC(=O)C2=C(C1)N(c1ccccc1C#N)C(N)=C(C#N)C2c1cccs1 (stereo unspecified)	?	?	56.2µM*	-17.4%	39.8µM*	-4.8%
CCOC(=O)N1CCN(Cc2nc3cc(NC(C)=O)ccc3n2C(C)C)CC1	50.1µM*	-16.6%	?	·	-48.1%[59 µM]	33.9%
CCCC(=O)NC(c1ccco1)c1cc([N+](=O)[O-])c2cccnc2c1O (stereo unspecified)	-19.5%[11.4 µM]	-4.0%	7.94µM*	14.1µM*	28.2µM*	54.0%
CCOC(=O)c1scc(-c2ccc(C)cc2)c1S(=O)(=O)Nc1ccccc1C	·	18.0%	·	·	·	·
Cc1ccc(C(=O)C2=C(O)C(=O)N(c3ncccn3)C2c2ccccc2F)o1 (stereo unspecified)	1.2%	?	-18.8%	?	?	56.1%
